PubChem BioAssay AID1508602 (The Scripps Research Institute Molecular Screening Center, 2020)
About 6,800 (1%) of roughly 650,000 compounds were called active. The sample holds actives, similar compounds and a random draw of the others, so the mix is not that of the screen. A number with no mark means an inactive call. No stated cut-off is given here; in the data, active means activation above about 4.9%; inactive means the rest.

Target: G-protein coupled receptor 151 (Homo sapiens) (UniProt Q8TDV0)
Assay: activates the human receptor GPR151, primary screen, cell-based, PathHunter beta-arrestin, luminescence (AID 1508602);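 further: 0% = median of compound wells and 100% = cells with positive control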
Conditions: PathHunter beta-arrestin GPR151 cells, at 11.2 µM, hits give high values

G-protein coupled receptor 151 (Homo sapiens), sequence (Q8TDV0 whole entry, looked up): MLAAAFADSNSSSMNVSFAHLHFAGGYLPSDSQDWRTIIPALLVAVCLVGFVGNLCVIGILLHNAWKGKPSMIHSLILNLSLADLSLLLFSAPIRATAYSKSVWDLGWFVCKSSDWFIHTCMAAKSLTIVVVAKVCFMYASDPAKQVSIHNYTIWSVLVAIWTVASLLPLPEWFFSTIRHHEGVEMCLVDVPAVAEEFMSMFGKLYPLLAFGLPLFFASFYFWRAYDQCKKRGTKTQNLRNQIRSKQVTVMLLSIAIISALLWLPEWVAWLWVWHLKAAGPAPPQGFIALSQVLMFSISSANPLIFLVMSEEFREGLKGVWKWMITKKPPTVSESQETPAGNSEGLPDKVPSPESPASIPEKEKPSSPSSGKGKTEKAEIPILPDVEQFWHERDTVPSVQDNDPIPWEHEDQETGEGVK

| SMILES | activation |
| --- | --- |
| Cc1cc(Cl)ccc1OCc1nc(-c2ccccc2)no1 | 1.48% |
| O=C(N/N=C\c1ccccc1Cl)c1ccccn1 | -5.29% |
| Cc1ccsc1C(=O)OCc1nc2ccccc2s1 | -2.54% |
| COc1cc(Cl)c(CNCc2ccccc2)cc1OC | -1.13% |
| CC(C)(C)C(=O)/C=C/c1ccccc1O | 0.824% |
| CCOc1ccc(-c2cc(C(=O)NCCCN3CCN(C)CC3)c3ccccc3n2)cc1 | 2.73% |
| CC(=O)Oc1cccc(N2C(=O)C3C4c5ccccc5C(C)(c5ccccc54)C3C2=O)c1 (stereo not drawn) | 22.7% (active) |
| Cc1cnc(Nc2ccc(N3CCOCC3)cc2)nc1NCc1cccc(C(F)(F)F)c1 | 6.5% (active) |
| CC(=O)Nc1nnc(CCOCC(C)OCCc2nnc(NC(C)=O)s2)s1 (stereo not drawn) | 5.04% (active) |
| O=C(/C=C/c1ccccc1)c1ccccc1O | 5.61% (active) |
| Cc1ccc[n+](-c2ncnc(N)c2[N+](=O)[O-])c1 | 6.28% (active) |
| Cc1cccc(Nc2nc(-c3ccc(I)cc3)cs2)c1 | -1.86% |
| O=C(COc1ccc(Br)cc1CO)NCC(F)(F)F | 8.84% (active) |
| CC1=C(C(=O)N2CCOCC2)C(c2ccc(Cl)cc2)C2=C(CC(C)(C)CC2=O)N1 (stereo not drawn) | 0.141% |
| N=c1c(C(=O)NCc2cccnc2)cc2c(=O)n3ccccc3nc2n1CCO | 1.18% |
| COc1cccc(N2C(=O)C3CCCN3C2c2ccc(F)cc2)c1 (stereo not drawn) | 1.08% |
| CN1NC2(CCCCC2)N(c2ccccc2)C1=S | 0.403% |
| COc1cc(NC(=O)c2cccc(Br)c2)ccc1NC(=O)c1ccco1 | 0.388% |
| CCCCCn1c(=S)[nH]c2cc(C(=O)NCc3ccc4c(c3)OCO4)ccc2c1=O | -1.93% |
| CCOc1ccc(NC(=O)/C(C#N)=C\c2ccc(OC)cc2)cc1 | -0.986% |
| O=CN1CCN(CCC(=O)Nc2ccccc2)CC1 | 5.13% (active) |
| Cc1ccc(NC(=O)CSc2nc3cc4c(cc3cc2C#N)OCCO4)cc1 | -1.17% |

| SMILES | activation |
| --- | --- |
| CCc1nc2sc3c(c2c2nnc(SCC(=O)NCc4ccco4)n12)CCCC3 | -0.144% |
| CC1=NN(c2cccc(Cl)c2)C(=O)/C1=C/c1ccc(-c2ccc(F)cc2)o1 | 1.46% |
| COc1ccc(C(=O)COC(=O)C(Cc2ccccc2)NC(=O)c2ccco2)cc1 (stereo not drawn) | 6.4% (active) |
| CC(C)(C)CN1CCC(Oc2cccc(C(=O)NCC3CC(=O)N(C4CC4)C3)c2)CC1 (stereo not drawn) | -0.301% |
| Cc1ccc(N=Cc2c(O)[nH]c(=S)[nH]c2=O)cc1C | 0.392% |
| CCN(CC)c1nc(Nc2ccccc2)nc(Nc2ccccc2)n1 | 6.59% (active) |
| O=C1COc2cc(S(=O)(=O)CCC(=O)N3CCN(c4ccccc4F)CC3)ccc2N1 | 0.891% |
| CCOc1ccccc1/C=C1/NC(=S)NC1=O | 0.436% |
| CCCc1cc(=O)[nH]c(Nc2cccc(O)c2)n1 | 0.777% |
| CCOC(=O)C1(Cc2cccc(OC)c2)CCCN(C(=O)COc2ccccc2OC)C1 (stereo not drawn) | 2.47% |
| Cc1nc(C)n(CCC(=O)N2CCN(Cc3ccccc3F)C[C@@H]2C(C)C)n1 | -0.818% |
| Oc1ccc(-c2cnc3ccc(NC4CCOCC4)nn23)cc1 | -0.504% |
| Cn1ccnc1SCc1cc(=O)c(OC(=O)c2c(F)cccc2F)co1 | 3.4% |
| COc1cc(OC)cc(-c2nc(-c3ccccc3)c(-c3cccs3)[nH]2)c1 | 0.0508% |
| CC1CCN(CC(=O)Nc2ccccc2Cl)CC1 | 20.2% (active) |
| Cc1[nH][nH]c(=O)c1C(c1ccc(-c2ccc(F)cc2[N+](=O)[O-])o1)c1c(C)[nH][nH]c1=O | 6.05% (active) |
| CC(C)(C)c1cnnn1-c1ccc(C(=O)/C=C\c2ccco2)cc1 | 0.0135% |
| Cc1nc(N2CCCC2C(=O)N2CC3CCC2C3)nc2ccccc12 (stereo not drawn) | 0.0962% |
| Cc1ccc(C)c(NC(=O)C(Cc2ccccc2)N2C(=O)c3cccc([N+](=O)[O-])c3C2=O)c1 (stereo not drawn) | 1.63% |
| COC(=O)c1ccccc1NC(=O)C1=CC(c2cccc(OC)c2)=NS(=O)(=O)N1C | 2.65% |
| Cc1nn(C)c(C)c1-c1nc2c(NCCO)ncnc2n1C(C)C | -0.731% |
| NC(=O)c1c(NC(=O)c2ccc(Oc3ccccc3)cc2)sc2c1CCCCC2 | -0.921% |

| SMILES | activation |
| --- | --- |
| CCN1CCN(C(C)C(=O)Nc2cc(C)on2)CC1 (stereo not drawn) | -5.25% |
| Cc1ccc(CN(C)Cc2nc3sc4c(c3c(=O)[nH]2)CCC4)o1 | 0.643% |
| C=CCn1c(SCC(=O)Nc2nc(C)cs2)nnc1C(C)NC(=O)c1cccs1 (stereo not drawn) | 0.0682% |
| CCSc1c(O)cnn(-c2ccccc2)c1=O | 0.94% |
| CCOC(=O)c1cnc2c(C)cc(Cl)cc2c1Nc1cccc([N+](=O)[O-])c1 | -1.43% |
| O=C(Cc1cccs1)Nn1c(-c2cccc([N+](=O)[O-])c2)nc2ccccc2c1=O | 5.65% (active) |
| COc1ccc(Cn2cc[nH]c(=O)c2=O)cc1 | -0.548% |
| O=C(Nc1cccc(N2CCC(NCC3COc4ccccc4O3)CC2)c1)c1cccnc1 (stereo not drawn) | 0.419% |
| Cc1ccc2c(CC(=O)N3CCc4ccccc4C3)cc(=O)oc2c1 | -1.02% |
| CCCN(CCC)C(=O)c1cc2cccc(OC)c2oc1=O | 2.62% |
| CCOc1cc(C#N)ccc1OCC(=O)NCc1ccc2c(c1)OCO2 | -0.667% |
| CS(=O)(=O)N(CC(=O)Nc1ccc(F)cc1F)c1cccc([N+](=O)[O-])c1 | -0.142% |
| CC1=C(C(=O)OCC2CCCO2)C(c2ccccc2F)C2=C(CCCC2=O)N1 (stereo not drawn) | 0.289% |
| N#Cc1ccccc1OCC(=O)OCC(=O)Nc1ncc(Cl)cc1Cl | 0.379% |
| O=C1CCCN1CCn1cnc2c(NCc3nc4ccccc4[nH]3)nc(N3CCc4ccccc4C3)nc21 | -1.26% |
| Cc1sc2nc(Cc3ccccc3)[nH]c(=O)c2c1C | 0.303% |
| Cc1ccc(N2C(=O)CC(N3CCN(Cc4ccc(Cl)cc4)CC3)C2=O)cc1Cl (stereo not drawn) | 5.11% (active) |
| CCc1cc2c(=O)c(-c3ccc4c(c3)OCCCO4)coc2cc1OC(=O)N1CCOCC1 | 8.05% (active) |
| CCc1ccc(-c2nc(CSCC(=O)NC(C)(C)C)c(C)o2)cc1 | -0.321% |
| COc1ccc(-c2noc(N3CCC(C(=O)NCCCOC(C)C)CC3)n2)cc1 | 2.42% |
| COc1ccccc1C(=O)N1CCN2C(=O)CN(C)C(=O)[C@H]2C1 | 1.54% |
| O=C(NCCOc1ccccc1)c1cnc(Nc2cccnc2)s1 | 0.0811% |

| SMILES | activation |
| --- | --- |
| COc1ccc(C2CC(c3cccs3)=NN2C(=O)CSc2nnc(CNC(=O)c3cccc(C)c3)n2Cc2ccccc2)cc1 (stereo not drawn) | -0.0797% |
| Cc1ccc(/C=N/Nc2nc3c(c(=O)[nH]c(=O)n3C)n2CC(O)COC(C)C)cc1 (stereo not drawn) | -0.049% |
| COc1ccc(CNC(=O)CSc2nnnn2C2CCCCC2)cc1 | -1.28% |
| CCCOC(=O)COc1ccc2c(C)cc(=O)oc2c1 | -0.0136% |
| COC(=O)c1sc(SC)nc1Nc1ccnc(Nc2ccc(N3CCOCC3)cc2OC)c1 | 0.519% |
| COc1cccc(-c2nnc(NC(=O)CSc3ccccc3)o2)c1 | 9.1% (active) |
| CCCCc1ccc(-c2nc(C=Nc3ccc(C(C)=O)cc3)c(O)o2)cc1 | -0.204% |
| O=C(N/N=C\c1ccccc1)c1ccccn1 | -3.62% |
| CCC(C(=O)N1CCN(C)CC1)n1c(C)c2cnn(-c3ccccc3)c(=O)c2c1C (stereo not drawn) | -1.42% |
| CCCc1c(C)nc2c(C(=O)NC3CCCCCCC3)c[nH]n2c1=O | 1.02% |
| O=C(Nc1ccc2oc(-c3cccc(I)c3)nc2c1)c1cc(Br)ccc1Cl | -0.461% |
| CCOC(=O)C(C(=O)c1ccccc1)C1(O)C(=O)c2ccccc2C1=O (stereo not drawn) | 6.04% (active) |
| Cc1sc(NC(=O)CN(C(=O)CCc2ccccc2)C2CCCC2)c(C(N)=O)c1C | 0.0057% |
| CC(C(=O)O)c1ccc(NC(=O)OC(C)(C)C)cc1 (stereo not drawn) | -1.31% |
| Cc1cc(C)nc(SCC(=O)N/N=C/c2ccc(Cl)cc2Cl)n1 | 0.39% |
| O=C(Nc1cccc(-c2nnc3n2CCCCC3)c1)c1ccc(=O)n(Cc2ccccc2)n1 | -1.56% |
| CCN(CC)CCNS(=O)(=O)c1ccc(Br)c(C)c1 | 0.131% |
| CC(C)C[C@@H]1NC(=O)[C@@H]2C[C@H](NCc3cn(C)nc3-c3ccccc3)CN2C1=O | 2.5% |
| OC(COc1ccccc1F)CN1CCOCC1 (stereo not drawn) | 0.198% |
| O=C(Nc1ccc2c(c1)C(=O)Nc1cc(Cl)ccc1O2)c1cccc(F)c1 | -0.172% |
| COc1cc(Nc2ccnc(Nc3ccc(N4CCOCC4)cc3)n2)cc(OC)c1OC | 5.76% (active) |
| COc1ccc2ccccc2c1CN1CCc2nnc(C(C)NC(=O)C(C)C)n2CC1 (stereo not drawn) | 1.9% |
